# Measured values: paper PMC6212790, “How bacterial xenogeneic silencer rok distinguishes foreign from self DNA in its resident genome”
# The full ranking holds about 33,000 sequences; the median of “e-score” is about -0.038, and the highest 2% start at about 0.33. The entries come from a sample that favours the highest values as a whole.
# Molecular target: T1, GST-Rok-C97-191 (Bacillus subtilis subsp. subtilis str. …, UniProt O34857 97-191)
# T1 sequence: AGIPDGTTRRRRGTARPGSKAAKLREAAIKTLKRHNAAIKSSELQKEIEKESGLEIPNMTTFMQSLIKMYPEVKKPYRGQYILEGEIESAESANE
# Experiment: protein binding microarray; Rok is a gene silencer of Bacillus subtilis; high values mean tight binding
# Settings: protein: recombinant; tags: GST (pTH5325, pDEST15-Magic modified); dsDNA, one strand shown
# How it was run: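 Every oligonucleotide joins a 25-mer constant primer to a 35-mer variable part drawn from a de Bruijn sequence of order 10, so each non-palindromic 8-mer appears at least 32 times and each palindromic 8-mer 16 times. The preference for every 8-mer is reported as a unitless, rank-based enrichment score (E-score). This score spans 0.5 for the most favored 8-mer to −0.5 for the most disfavored.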
row,Sequence,binding signal [E-score]
1,CGGAATTC,0.0787
2,TGTACAAA,0.355
3,TCTGGGAA,0.0446
4,CTAATGTA,0.185
5,ATCTACAT,0.342
6,AATATGTC,0.135
7,CTATATAA,0.359
8,AGTTAAAA,0.324
9,GTAATGAA,-0.0192
10,CGCATGAC,-0.0389
11,GTTACAGA,0.21
12,GAACTACA,0.252
13,AGCTACAT,0.368
14,GTTCCTGA,-0.0326
15,GTCGTAAC,0.0491
16,CTATCTTA,0.227
17,ATATACAT,0.288
18,ACTATAGG,0.148
19,CAGTAGAA,0.426
20,AAATACAT,0.359
21,GAGTATTA,0.187
22,CTATTGTA,0.355
23,ATTAGAAA,0.282
24,AAATACCG,0.37
25,GAACAGTA,0.179

row,Sequence,binding signal [E-score]
1,CATTAGTA,0.26
2,AAAGCCAT,-0.088
3,GACTAGTA,0.368
4,AGAGGCAA,-0.195
5,AATCGTCG,-0.0319
6,CCGGACCG,-0.0456
7,AAGGCGCT,-0.115
8,CACTTGGC,-0.143
9,GCATGCTA,0.0693
10,ATTCCGGC,0.0407
11,GTTAGCGA,0.0595
12,GACACTGC,-0.137
13,ACATATAG,0.206
14,TAGTCGCA,0.00372
15,GATATTTA,0.328
16,ATACTATA,0.365
17,AATATACG,0.225
18,AATGATCA,0.156
19,ATGAATCA,-0.0987
20,AAAATAGC,0.21
21,TACTAATA,0.298
22,CATATAGA,0.144
23,AATATCTC,0.28
24,AAGCTACC,0.362
25,GTCGAGGA,-0.0836

row,Sequence,binding signal [E-score]
1,CAGGGCCA,-0.145
2,CCTAGGTA,0.144
3,GATCCAAC,-0.164
4,GGAGGAAC,-0.069
5,ATAAAGGC,0.052
6,AAGCATGG,-0.183
7,ACATAGTA,0.298
8,CTACCTAC,0.376
9,CTTCAGAC,-0.188
10,AATCTAGT,0.282
11,GATATTAA,0.379
12,ACTAGTAC,0.393
13,ATTGCTGG,0.137
14,ATTATGAG,-0.00845
15,CCTACATC,0.187
16,GGTAGGAA,0.247
17,GATTCTAA,0.086
18,AAATAGTC,0.049
19,AGTTTCCG,0.112
20,AACCTAAA,0.0757
21,ACGAGCAG,-0.19
22,ATACAGTA,0.385
23,AGATATCT,0.355
24,GATAGACA,0.058
25,CATCATTC,0.0109

row,Sequence,binding signal [E-score]
1,GAGTAGTA,0.305
2,GGTTCCGA,0.0637
3,CGTGCAGC,-0.0438
4,TCCCTAAA,-0.186
5,TCTCCGAA,0.161
6,CATTGTAC,0.109
7,ATAGATAA,0.325
8,ACGCATTA,0.134
9,TATATAAA,0.394
10,ATTACGCC,-0.0244
11,GTAATCTA,0.313
12,GCGAGACC,-0.114
13,ATCTACAC,0.273
14,AGAACTGG,-0.0864
15,ACAACCAC,-0.126
16,AAGTATTA,0.349
17,CGATACAC,0.155
18,AACCCACT,0.0905
19,CGAGAAGA,-0.0403
20,TAGGTAGA,0.386
21,GCGATGCC,-0.131
22,AAAATACG,0.266
23,ATTTACTC,0.234
24,AACTACAA,0.348
25,CAAACGCC,-0.166

row,Sequence,binding signal [E-score]
1,ATTTCTAG,0.366
2,ATAATTTG,0.344
3,AGGAGAAA,0.073
4,AATAGTTC,0.343
5,AACTAACG,0.263
6,AAATGTAA,0.349
7,ATTTGTAA,0.203
8,GTATAACA,0.141
9,TACCATAA,0.354
10,ACAGCAAG,-0.0495
11,CGTTTCTC,-0.0794
12,ATTAACTG,0.214
13,GAAACTTC,0.204
14,AAAAACTT,-0.191
15,ATAGTATA,0.334
16,GGTAGTGA,0.144
17,ATAGTGTG,0.0365
18,CCTAATTA,0.28
19,CTAGAAAG,0.113
20,CGATAGAA,0.359
21,AAGAAATA,0.145
22,GAAAGCTC,-0.157
23,ACGGAAGG,-0.162
24,CGGCACTA,0.0999
25,CCAGGTCA,-0.0861

row,Sequence,binding signal [E-score]
1,CTAACTAC,0.348
2,CTAGTTTA,0.378
3,ATAGATAC,0.357
4,AAGTACAA,0.349
5,ACGGAAAG,-0.117
6,AAGTTAAG,-0.104
7,AACATATT,0.24
8,AAGTGACT,-0.0548
9,CTAGTAGC,0.251
10,TATCTAGA,0.159
11,AATCGCCA,-0.00284
12,ATGATATA,0.386
13,GATGCATA,0.176
14,GATTACAA,0.134
15,CTAGTCGA,0.131
16,CATACTAG,0.285
17,CGCTAGAC,0.00486
18,AGAAAAGC,0.217
19,ACGTGCCT,-0.189
20,CTATTGTC,-0.0498
21,AAAATATT,0.327
22,CTGTCTCA,-0.118
23,ATTATTAA,0.199
24,GAGTTCAC,0.0331
25,ACTAGAAG,0.199

row,Sequence,binding signal [E-score]
1,CCAATATA,0.323
2,ACGAACTC,-0.0425
3,AAGGAGCG,-0.2
4,CAATCTAC,0.395
5,CGCTTTCC,-0.13
6,AACTCATA,0.0551
7,AAATACGA,0.0254
8,ACTTTCAT,0.0835
9,ACCTCCCG,-0.064
10,CCATGCTA,0.153
11,AAACTGTT,-0.043
12,CTGAGTCA,-0.156
13,AAAATGTG,0.218
14,ACTAGTCT,0.215
15,CATGTAAA,0.25
16,ATAATAAT,0.31
17,ACCAGTAG,0.259
18,ATTGGTAC,0.278
19,AATAAAAA,0.295
20,ACGTATAA,0.268
21,AGCAATGA,-0.189
22,CATGTCCG,0.0905
